Test results: PubChem BioAssay (NCI)
Compounds without any hit were thinned out: in the full panel of roughly 83,000, 20% have a hit.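 96-well plates, one dose, 48 hours. Percent growth reported; active if below 10.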 Unmarked numbers belong to inactive results. The source made the active and inactive calls.

How the values were obtained:
Experiment in all cases: NCI-60 one-dose screen, 48 h (100 = growth as untreated, 0 = no growth, -100 = all killed)
Conditions in all cases: 10 µM unless noted
[1] = system: NCI-H23 lung
[2] = system: NCI-H226 lung
[3] = system: NCI-H322M lung
[4] = system: HOP-62 NSCLC
[5] = system: NCI-H460 lung
[6] = system: HOP-92 NSCLC
[7] = system: 786-0 renal
[8] = system: COLO 205 colon
[9] = system: DU-145 prostate
[10] = system: K-562 leukemia
[11] = system: MDA-MB-231 breast
[12] = system: RXF 393 renal
[13] = system: SF-268 CNS
[14] = system: SF-295 CNS
[15] = system: SF-539 CNS
[16] = system: UACC-257 melanoma
[17] = system: M14 melanoma
[18] = system: MALME-3M melanoma
[19] = system: A549/ATCC NSCLC

SMILES	growth [1]	growth [2]	growth [3]	growth [4]	growth [5]	growth [6]	growth [7]	growth [8]	growth [9]	growth [10]	growth [11]	growth [12]	growth [13]	growth [14]	growth [15]	growth [16]	growth [17]	growth [18]	growth [19] [%]
Nc1ccccc1-c1ccn[nH]1	110%	86.8%	93.8%	87.4%	104%	91.4%	98.9%	86.6%	101%	78.5%	101%	111%	88.8%	101%	97.9%	103%	94.2%	–	–
COc1ccc2nc(N/N=C(\C)c3ccccn3)cc(C)c2c1	19.8%	-49.5% (active)	8.51% (active)	2.82% (active)	-68% (active)	7.16% (active)	-89.7% (active)	-78.2% (active)	–	-51.5% (active)	-63.1% (active)	–	-2.13% (active)	-81.2% (active)	-90.6% (active)	16.7%	-78.7% (active)	-24% (active)	–
COc1cccc(/C=N/Nc2nc3ccccc3s2)c1OC	101%	83.3%	76%	68.8%	34.5%	–	82.1%	71.6%	98.3%	50.9%	86.3%	97.9%	72.7%	85.4%	74.2%	96.4%	91.1%	90.4%	69.1
Clc1ccc2nc(CI)c(CI)nc2c1	85.8%	56.4%	83.7%	94.3%	118%	19.3%	0.747% (active)	0% (active)	86.1%	-20.1% (active)	74.4%	–	73.7%	88.8%	100%	86.2%	48.9%	74.6%	–
Cc1ccc(OCC(=O)Nc2ccc(Oc3ccccc3)cc2)c([N+](=O)[O-])n1	47%	68.8%	95%	79.6%	76.3%	73.7%	66.3%	94.5%	90.4%	–	85.4%	66.1%	86.5%	89.5%	78.3%	–	74.7%	87.7%	–
N#Cc1ncc(-c2ccc(C(F)(F)F)cc2)c(NC2CCCCCC2)n1	29.9%	35.1%	78.2%	43.9%	29.8%	-22.6% (active)	37.9%	7.19% (active)	60.5%	13.6%	56.3%	36.6%	39.3%	-29.5% (active)	74.4%	–	22.4%	-49.2% (active)	–
O=C(NCCCl)NCCN1c2nc3ccccc3cc2Sc2cc3ccccc3nc21	39.1%	63.5%	107%	51.7%	26%	-5.57% (active)	57.9%	73.8%	–	21.5%	39.5%	–	44.2%	409%	38.3%	65.8%	69.2%	60.4%	–
O=Nc1c2cccnc2n2nnc3ccc(Cl)cc3c12	66.4%	85.9%	107%	115%	27.7%	-40.5% (active)	59%	-5.58% (active)	-10.6% (active)	–	13.9%	–	48.7%	90.3%	91.4%	28.6%	81.5%	23.7%	–
CCCCCc1c(C)[nH]c(/C=C2\N=C(c3ccc[nH]3)C=C2OCc2ccccc2)c1C	-67.3% [100 µM] (active)	-42.5% [100 µM] (active)	-94.6% [100 µM] (active)	-91.9% [100 µM] (active)	-40.4% [100 µM] (active)	-77.6% [100 µM] (active)	-75.7% [100 µM] (active)	-84% [100 µM] (active)	-100% [100 µM] (active)	-26.2% [100 µM] (active)	-86.4% [100 µM] (active)	-48.8% [100 µM] (active)	-70.9% [100 µM] (active)	–	-69.8% [100 µM] (active)	-87.7% [100 µM] (active)	-81.4% [100 µM] (active)	-86.9% [100 µM] (active)	–
Cc1ccc(S(=O)(=O)NCCN2c3nc4ccccc4cc3Sc3cc4ccccc4nc32)cc1	56.9%	65.6%	91.7%	55.8%	70.8%	15.7%	61.9%	113%	–	87.9%	36.8%	–	52.4%	93.8%	11.7%	54.7%	77.4%	128%	–
CC(=O)c1ccc(NS(=O)(=O)c2ccc([N+](=O)[O-])cc2)cc1	105%	99.4%	121%	87%	114%	83.4%	105%	106%	111%	82.1%	88.9%	104%	104%	–	97.8%	105%	107%	115%	–
CCOC(=O)N1CCC(N=C2CSc3nnc(-c4cc(C(F)(F)F)cc(C(F)(F)F)c4)n3N2)CC1	15.3%	29.4%	67.4%	-4.27% (active)	18.2%	19.9%	–	-9.91% (active)	64.6%	28.3%	34.4%	–	50.2%	33.4%	18.3%	48.6%	27.5%	68.4%	–
COc1cccc(N2CCN(c3cccc(C)n3)CC2)c1	103%	105%	103%	87.7%	117%	79.2%	99.6%	123%	106%	85.2%	101%	76.4%	129%	83.2%	101%	97.7%	89.9%	102%	–
C[C@]12CCC(=O)C=C1CCC1C2[C@@H](O)C[C@@]2(C)C1CC[C@]2(O)C(=O)COC(=O)CCC(=O)O (stereo not given in full)	106%	77.4%	95.4%	112%	102%	60.6%	116%	110%	118%	117%	94.7%	121%	107%	117%	97%	114%	104%	81.7%	–
O=C1Nc2ccc(Cl)cc2/C1=C/c1cccs1	88.9%	88.7%	90.5%	80.8%	93.4%	93.7%	108%	117%	105%	103%	70.6%	94.3%	88.8%	94.3%	85.3%	–	101%	95.9%	–
O=C(O)c1ccc(CNS(=O)(=O)c2ccc3ccccc3c2)cc1	119%	100%	114%	112%	120%	132%	106%	105%	93.7%	94.5%	105%	–	96.2%	105%	106%	99.1%	103%	93.7%	–
CC(=O)Nc1ccc(C(=O)COc2cccc(/C=C3\CCc4ccccc4C3=O)c2)cc1	84.4%	70.7%	105%	104%	97.1%	70.8%	92.9%	130%	–	36.8%	90%	–	90.1%	486%	96.7%	89.8%	104%	19.6%	–
